Reference: PubChem BioAssay (NCATS)
Records with an inconclusive call do not appear. Entries that show only a call come without a potency. Active and inactive are the calls of the source. The call rests on the fitted dose curve; in most records, active means well fitted curve in the direction sought with a large enough effect; inconclusive means small, poorly fitted or top-dose-only effect, or another doubt; inactive means no such curve, though single readings can be large; an effect the other way counts as inactive or inconclusive. Starred links: 1 amine or outer side, 2 acyl side, 3 side chain; linkers in the order of their positions; H or OH if unused. Positions of bridges follow the written chain, without caps; N, C: chain ends. Non-standard residues stand in square brackets, D forms with d. Residues, ends and D or L forms follow the SMILES beside them. ξ: configuration not given here. *: point of attachment. X3 = C[C@@H](Oc1ccc([C@H](N[*:1])C(=O)[*:2])cc1)[C@]1(/C=C\C(=O)[*:3])CO1; d(aIle) = CC[C@H](C)[C@@H](N)C(=O)O; X2 = CC(C)[C@@H](O)C(C)C(=O)*; ξNMeF = CNC(Cc1ccccc1)C(=O)O; ξT = CC(O)C(N)C(=O)O; ξS = NC(CO)C(=O)O

Legend:
[1] = HPAF-II 24hr Apoptosis Induction qHTS against the NCATS CANVASS Library (AID 1347356)
Outline: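 Apoptosis induction in HPAF-II pancreatic cancer cells is measured as caspase-3/7 luminescence after a 24-hour exposure to compounds.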

[2] = HEK293 18hr Apoptosis Induction qHTS against the NCATS CANVASS Library (AID 1347357)
Outline: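 Caspase-Glo 3/7 luminescence (15 min, room temperature) measured apoptosis after an 18-hour, 37 degrees C exposure of HEK293 cells (500 cells/well) to compounds in 11 points.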

[3] = HPAF-II 12hr Apoptosis Induction qHTS against the NCATS CANVASS Library (AID 1347358)
Outline: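 Apoptosis in HPAF-II pancreatic cancer cells is scored as caspase 3/7 luminescence following a 12-hour exposure to an 11-point compound series.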

[4] = HEK293 24hr Apoptosis Induction qHTS against the NCATS CANVASS Library (AID 1347359)
Outline: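 HEK293 cells, 500 per well, exposed to an 11-point compound series for 24 hours at 37 degrees C. Caspase 3/7 activity read by Caspase-Glo luminescence (DEVD substrate) after 15 min at room temperature.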

[5] = HPAF-II 18hr Apoptosis Induction qHTS against the NCATS CANVASS Library (AID 1347360)
Outline: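 Caspase-3/7 activation was measured with luminescent Caspase-Glo 3/7 reagent (15 min, RT) in HPAF-II cancer cells (500 cells/well). Before detection, cells had been treated for 18 h at 37 C with compounds (11 points).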

[6] = HEK293 12hr Apoptosis Induction qHTS against the NCATS CANVASS Library (AID 1347361)
Outline: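 HEK293 cells (500/well, DMEM + 10% FBS) were exposed to natural products across an 11-point series for 12 hours at 37 degrees C. Caspase-3/7 activity was then measured with DEVD luciferase luminescence after 15 min at room temperature.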

[7] = target: Luciferin 4-monooxygenase (Photinus pyralis) (UniProt P08659); experiment: Firefly luciferase counterscreen qHTS: Assay Interference Panel against the NCATS CANVASS Library (AID 1347363); further: series mostly up to about 57 µM
Outline: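 Purified P. pyralis luciferase (0.04 ug/mL, 4x reagent) added to Tris-acetate buffer with 0.013 mM D-luciferin, 0.013 mM ATP and 13.3 mM Mg-acetate; compounds preincubated 15 min, then luminescence read after 5 min, RT.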

[8] = qHTS for ATAD5 Agonist screened against the NCATS CANVASS Library (AID 1347367);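 further: luciferase reporter driven by ATAD5 which rises upon DNA damage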; further: potency means the concentration at half of the fitted maximal effect
Outline: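 Genotoxicity via ATAD5-luciferase luminescence after 16 h compound exposure (11-point series) at 37C in HEK293T-ATAD5 cells. CellTiter-Fluor viability read precedes the luminescence read; MMS serves as positive control.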

[9] = J3T Cancer Cell Toxicity qHTS against the NCATS CANVASS Library (AID 1347371); further: potency means the concentration at half of the fitted maximal effect
Outline: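 Viability of the J3T glioma line from dog is scored by ATP luminescence after a 72 hr incubation with natural products.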

[10] = qHTS for Hypoxia signaling pathway (HIF-1) agonists against the NCATS CANVASS Library (AID 1347375)
Outline: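 Inducers of HIF-1 signaling were detected in ME-180 cells bearing an HRE-driven beta-lactamase reporter after 17 h compound exposure. Activity came from CCF4-AM FRET emission ratio (460/530 nm) in qHTS format.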

[11] = DH5-alpha competent E. coli microbial cell viability qHTS against the NCATS CANVASS Library (AID 1347377); conditions: outcome: dose series up to 46.1 µM unless noted
Outline: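 Cell viability of competent DH5-alpha E. coli is scored from ATP content by luminescence. Cells sit overnight at 37C with compound across an 11-point concentration series.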

[12] = Inflammasome Signaling qHTS Counterscreen: IL-1-beta AlphaLISA counterscreen against the NCATS CANVASS Library (AID 1347381);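 further: cell-free check with purified IL-1β in medium and no THP-1 cells; series mostly up to about 57 µM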
Outline: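 To flag interference with the AlphaLISA read-out, a known amount of purified IL-1-beta (4 pg) replaced cell supernatant. Detection used anti-IL-1-beta acceptor beads, biotinylated antibody and streptavidin donor beads at room temperature.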

[13] = Cytotoxicity qHTS for assessment of Hepg2 cells membrane integrity screened against the NCATS CANVASS Library (AID 1347387)
Outline: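 Fluorescence proportional to lysed-cell number, from LDH leaking out of HepG2 cells exposed 5 hr at 37C to 0.59 nM - 46 uM compound (11-point qHTS), is measured after 10 min with CytoTox-ONE.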

[14] = qHTS for activators of dead-cell proteases activity screened against the NCATS CANVASS Library (AID 1347392);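 further: luminescence from protease leaking out of membrane-damaged cells cleaving impermeant substrate; rising signal means more cytotoxicity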
Outline: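 HepG2 cells, 2000/well, attached 18 h at 37C, then exposed to compounds (11-point qHTS) for 5 h. Dead-cell protease release read as luminescence from cell-impermeant AAF-aminoluciferin substrate after 15 min at room temperature.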

[15] = Redox Reaction Profiling qHTS: Assay Interference Panel against the NCATS CANVASS Library (AID 1347401); further: potency means the concentration at half of the fitted maximal effect
Outline: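 Compounds in 11-point series incubated with 5 uM resazurin and 200 uM DTT in 50 mM HEPES pH 7.3, 50 mM NaCl. Resorufin fluorescence (Ex 525/Em 598) read before and after 15 min in the dark.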

Chain of Luciferin 4-monooxygenase (Photinus pyralis) (P08659 whole entry, looked up): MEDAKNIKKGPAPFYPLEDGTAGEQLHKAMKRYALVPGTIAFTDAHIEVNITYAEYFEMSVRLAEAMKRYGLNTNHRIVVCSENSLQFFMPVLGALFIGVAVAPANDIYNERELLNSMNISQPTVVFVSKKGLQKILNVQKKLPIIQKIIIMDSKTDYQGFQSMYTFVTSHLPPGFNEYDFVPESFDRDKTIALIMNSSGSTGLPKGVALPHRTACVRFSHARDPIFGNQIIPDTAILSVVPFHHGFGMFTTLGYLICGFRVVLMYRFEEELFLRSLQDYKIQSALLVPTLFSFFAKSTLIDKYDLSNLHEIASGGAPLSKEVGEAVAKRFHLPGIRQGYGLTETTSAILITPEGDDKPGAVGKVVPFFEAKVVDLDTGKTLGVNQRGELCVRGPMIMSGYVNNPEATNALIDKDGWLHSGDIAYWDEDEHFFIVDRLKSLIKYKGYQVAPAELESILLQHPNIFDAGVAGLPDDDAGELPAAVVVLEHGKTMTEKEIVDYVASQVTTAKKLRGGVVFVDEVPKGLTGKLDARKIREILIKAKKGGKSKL

Structure (SMILES)	outcome [1]	outcome [2]	outcome [3]	outcome [4]	outcome [5]	outcome [6]	Potency [7]	Potency [8]	Potency [9]	outcome [10]	outcome [11]	outcome [12]	outcome [13]	outcome [14]	Potency [15]
CO[C@@]12c3c(C)cc(O)c4c(=O)occ(c34)C(=O)[C@@H]1[C@]13COC(=O)c4c(O)cc(C)c(c41)C(=O)[C@H]2[C@@H]3OC(C)=O	inactive	inactive	inactive	inactive	inactive	inactive	inactive	inactive	inactive	inactive	inactive	inactive	inactive	inactive	inactive
C=C[C@]12C=CCN3CC[C@@]4(c5ccccc5NC(=O)[C@@H]4C1)[C@@H]32	inactive	inactive	inactive	inactive	inactive	inactive	inactive	inactive	inactive	inactive	inactive	inactive	inactive	inactive	inactive
C[C@]12CCC3[C@@H](CC[C@@H]4C[C@@H](O)CC[C@]34CO)[C@@]1(O)CC[C@@H]2C1=CC(=O)OC1 (some centres undefined)	inactive	inactive	inactive	inactive	inactive	inactive	inactive	inactive	2960 nM (active)	inactive	inactive	inactive	inactive	inactive	inactive
O[C@H]1C=C[C@@]23CCN(Cc4cc5c(cc42)OCO5)[C@@H]3C1	inactive	inactive	inactive	inactive	inactive	inactive	inactive	inactive	inactive	inactive	inactive	inactive	inactive	inactive	inactive
C/C=C1/CN2CC[C@@]34c5ccccc5N(C)[C@@H]3[C@@H]2C[C@@H]1[C@H]4C(=O)OC	inactive	inactive	inactive	inactive	inactive	inactive	inactive	inactive	inactive	inactive	inactive	inactive	inactive	inactive	inactive
C/C(=C\[C@H](C)C(=O)C[C@H](O)CC1CC(=O)NC(=O)C1)[C@@H]1OC(=O)/C=C/CC/C=C/C=C/[C@@H]1C	inactive	inactive	inactive	inactive	inactive	inactive	inactive	inactive	264 nM (active)	inactive	inactive	inactive	inactive	inactive	24100 nM (active)
C[C@]12CC(O)C3[C@@H](CCC4C[C@@H](O)CC[C@@]43CO)[C@@]1(O)CC[C@@H]2C1=CC(=O)OC1 (some centres undefined)	inactive	inactive	inactive	inactive	inactive	inactive	inactive	inactive	14800 nM (active)	inactive	inactive	inactive	inactive	inactive	inactive
CO[C@H]([C@@H](C)[C@H]1O[C@]1(C)C[C@H](C)/C=C/C=C(\C)[C@H]1O[C@@H](CC(=O)O)CC[C@@H]1C)[C@@H](C)O	inactive	inactive	inactive	inactive	inactive	inactive	inactive	46.7 nM (active)	20.9 nM (active)	inactive	inactive	inactive	inactive	inactive	inactive
CCCC[C@@H](C)/C=C1/CN2CCC[C@H]2[C@@](C)(O)[C@@H]1O	inactive	inactive	inactive	inactive	inactive	inactive	inactive	inactive	inactive	inactive	inactive	inactive	inactive	inactive	inactive
CO[C@@H](/C=C/CC/C=C/C(=O)O)[C@@H](O)[C@H](C)/C=C(\C)[C@H](O)[C@H](C)C(=O)CCCC1CC(=O)NC(=O)C1	inactive	inactive	inactive	inactive	inactive	inactive	inactive	inactive	inactive	inactive	inactive	inactive	inactive	inactive	inactive
C=C(C)[C@H]1C(=O)c2c3c(cc4c5c(n1c24)[C@@]1(C)[C@@H](CC[C@H]2[C@](C)(/C=C/C=C(\C)C(=O)O)[C@@H](O)CC[C@@]21C)C5)C1=CC(C)(C)OC(C)(C)[C@H]1[C@@H]3O	–	inactive	–	inactive	–	inactive	inactive	inactive	inactive	–	inactive	inactive	–	–	19200 nM (active)
CC[C@H]1CN2CCc3c([nH]c4cccc(OC)c34)[C@@H]2C[C@@H]1/C(=C\OC)C(=O)OC	inactive	inactive	inactive	inactive	inactive	inactive	inactive	inactive	inactive	inactive	inactive	inactive	inactive	inactive	inactive
CO[C@H]1[C@H](O[C@H]2CC[C@]3(C=O)[C@H]4CC[C@]5(C)[C@@H](C6=CC(=O)OC6)CC[C@]5(O)[C@@H]4CC[C@]3(O)C2)O[C@H](C)[C@H](O)[C@@H]1OC	inactive	inactive	inactive	inactive	inactive	inactive	inactive	inactive	372 nM (active)	inactive	inactive	inactive	inactive	inactive	inactive
CCCC[C@@H]1CC[C@H]2CCCC(CCCO)N12 (some centres undefined)	inactive	inactive	inactive	inactive	inactive	inactive	inactive	inactive	inactive	inactive	inactive	inactive	inactive	inactive	inactive
C=C[C@H]1CN2CCc3c([nH]c4cccc(OC)c34)[C@@H]2C[C@@H]1/C(=C\OC)C(=O)OC	inactive	inactive	inactive	inactive	inactive	inactive	inactive	inactive	inactive	inactive	inactive	inactive	inactive	inactive	inactive
CC[C@@H]1CN2CCC3(Nc4cccc(OC)c4C3=O)[C@@H]2C[C@@H]1/C(=C\OC)C(=O)OC (some centres undefined)	inactive	inactive	inactive	inactive	inactive	inactive	inactive	inactive	inactive	inactive	inactive	inactive	inactive	inactive	inactive
COC1C(O)C(C)OC(OC2C(Oc3cccc4c(O)c5c(=O)oc6ccc(C)c7c(=O)oc(c34)c5c67)OC(C)C(O)C2O)C1O (centres undefined)	inactive	inactive	inactive	inactive	inactive	inactive	inactive	inactive	23500 nM (active)	–	inactive	inactive	inactive	inactive	2150 nM (active)
CO[C@H]1C[C@H](O[C@H]2[C@@H](O)C[C@H](O[C@H]3CC[C@]4(C=O)[C@H]5CC[C@]6(C)C(C7=CC(=O)OC7)CC[C@]6(O)[C@@H]5CC[C@]4(O)C3)O[C@@H]2C)O[C@H](C)[C@H]1O[C@H]1C[C@@H](OC)[C@@H](O[C@@H]2O[C@H](CO)[C@@H](O)[C@H](O)[C@H]2O)[C@@H](C)O1 (some centres undefined)	inactive	inactive	inactive	inactive	inactive	inactive	inactive	inactive	332 nM (active)	inactive	inactive	inactive	inactive	inactive	inactive
CC[C@]12C=CCN3CC[C@]4(C(=C(C(=O)OC)C1)Nc1ccccc14)[C@@H]32	inactive	inactive	inactive	inactive	inactive	inactive	inactive	inactive	inactive	inactive	inactive	inactive	inactive	inactive	inactive
C/C=C1/CN2C3CC1C1=CCC(=O)N4c5ccccc5[C@@]3(C[C@@H]2C2=C[C@H]3C5CC6N(CC[C@@]67c6ccccc6N(C2=O)[C@@H]37)C/C5=C/C)[C@H]14 (some centres undefined)	inactive	–	inactive	–	inactive	–	inactive	inactive	23500 nM (active)	inactive	–	inactive	inactive	inactive	inactive
CC[C@H](C)[C@H]1NC(=O)[C@@H](NC(=O)C(C)[C@H](O)C(C)C)[C@@H](C)OC(=O)C2COC(=O)CNC(=O)/C=C\[C@]3(CO3)[C@@H](C)Oc3ccc(cc3)[C@H](NC1=O)C(=O)N(C)C(Cc1ccccc1)C(=O)NC(C(C)O)C(=O)N2 (some centres undefined) (X2-T[d(aIle)][X3][ξNMeF][ξT][ξS]; ester 1-C; linker 3-6 via G)	inactive	inactive	inactive	inactive	inactive	inactive	inactive	inactive	inactive	inactive	inactive	inactive	inactive	inactive	inactive
